Among the data in PubChem BioAssay AID504912 (The Scripps Research Institute Molecular Screening Center, 2011) are inhibition values, retold here.

SMILES strings stand for the structures. The list shows a part of the results. Values without a mark were called inactive. The rule behind the calls is not given here.

This assay in a line: inverse agonists of MOR-DOR heterodimerization, counter-screen for HTR5A inverse agonist project, cell-based, luminescence (AID 504912).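 Note: 0% = cells with DMSO and 100% = wells without cells.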 The note with it: U2OS counter-screen cells, complementation luminescence; at 9.3 µM; stronger effect = higher value.
With `COc1ccc(-c2nnc(SC(C)C(=O)NC3CC3)o2)cc1` (configuration not stated), the inhibition – broadly, the change of the read-out against control, counted positive when it falls – is -19.6%.

For the molecule `O=c1ccc2c(-c3ccccc3S(=O)(=O)O)c3ccc(O)c(O)c3oc-2c1O`, the inhibition was -10.2%.

Consider `CCCCCCCCc1c(O)nc(-n2[nH]c(C)c(CCO)c2=O)[nH]c1=O`, for which the inhibition was -29.4%.

As for `Cc1noc(C)c1COc1cccc(C(=O)Nc2cccnc2)c1`, the inhibition was 3.69%.

As to `O=C(/C=C/c1ccc(Cl)c([N+](=O)[O-])c1)c1ccc(O)cc1`, the inhibition is -15.2%.

`Cc1cc(C)n(-c2ccc(Cl)c(C(=O)O)n2)n1`: the inhibition was -60.3%.

Regarding `CCOC(=O)NC(=O)C(=CNc1cccc(OC)c1)C(=O)NC(=O)OCC`, the inhibition is -172%.
